# In ChEMBL document CHEMBL1201862, “PubChem BioAssay data set” (2004):
# In all, about 55,000 sequences went through this assay and about 3,800 (6.9%) were called active. No stated cut-off is given here; in the data, active = GI50 up to about 1.1 µM and inactive = higher. The list is a sample of the results. Results with a measured potency or affinity are listed apart.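 The compound was tested at five concentrations on cells cultured in 96-well plates, with a 48-hour exposure period. The concentration for 50% growth inhibition is given as GI50.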
# Test system: CAKI-1
# Assay: NCI tumour cell line growth inhibition, 48 h
row,Substance,GI50 [µM]
1,"[Bis(aminomethyl)pentamethylenesilane]dichloropaltinum(II), CHEMBL2146202",2.26
2,"[Bis(aminomethyl)tetramethylenesilane]tetrachloropaltinum(IV), CHEMBL2146189",5.92
3,"[Bis(aminomethyl)diethylsilane]tetrachloroplatinum(IV), CHEMBL2146203",4.06
4,"[Bis(aminomethyl)ethylmethylsilane]tetrachloroplatinum(IV), CHEMBL2146192",1.19
5,"CISPLATIN, CHEMBL11359",1.99
6,"[Bis(aminomethyl)dimethylsilane]tetrachloroplatinum(IV), CHEMBL2146190",4.05
7,"[Bis(aminomethyl)dimethylsilane]dichloroplatinum (II), CHEMBL2146201",12
8,"[Bis(aminomethyl)pentamethylenesilane]tetrachloropaltinum(IV), CHEMBL2146204",2.14
9,"mu-(1,7-nanodiamine-N,N')bis-(cis-aminedichloroplatimum (II)), CHEMBL2146215",50.6
10,"[Bis(aminomethyl)tetramethylenesilane]dichloropaltinum(II), CHEMBL2146205",13.6
11,"cis-Bis[[(trimethylsilyl)methyl]amino]tetrachloroplatinum(IV), CHEMBL2146191",11.9
